A short description of experiment [1]: Wnt pathway potentiators raising nuclear beta-catenin – imaging, WNT3A-conditioned medium, mouse C2C12, NPC library, primary screen (AID 1117326; in the data active = nuclear beta-catenin stimulation mostly above about 4.2%, no sharp cut-off; inactive = mostly below about 10%; also: reference of the scale not given here). The following applies: stronger effect = higher value.
Experiment [2] in a line: stimulators of insulin release from INS-1E, primary screen, cell-based, 5 mM glucose, NPC library (AID 1117329;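 active = compound raises insulin release from rat beta cells at 5 mM glucose, no numeric limit stated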; also: reference of the scale not given here). As to conditions: rat INS-1E insulin secretion, at 10 µM, stronger effect = higher value.
Experiment [3] in a line: growth inhibition of GSK3B-pretreated HCT116 cells – cell-based, CellTiter-Glo, 0.2 to 20 µM (AID 1117336;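 active = compounds lowering colon cancer cell viability after pretreatment blocking the GSK3B kinase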). As to conditions: HCT116 viability after GSK3B inhibitor, at 20 µM, stronger effect = higher value. On the technique in general: ATP-based viability assays read luminescence as a measure of living cells.
The nature of experiment [4]: inhibition of endothelial tube formation, primary screen, imaging, VEGF stimulated, CD31 staining, tube area, NPC library (AID 1117340). The following applies: VEGF-stimulated ADSC/ECFC co-culture, at 10 µM, stronger effect = higher value.
The nature of experiment [5]: GLP1 release stimulators, primary, NCI-H716, NPC library (AID 1117341;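 active = compound raises GLP1 secretion from the human gut endocrine cells, with no numeric limit stated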; also: reference of the scale not given here). As to conditions: NCI-H716 cells, at 10 µM, stronger effect = higher value.
A short description of experiment [6]: HCT116 colon cancer cell growth inhibition, primary screen, CellTiter-Glo luminescence, NPC library (AID 1117342;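 active = compounds that lower survival of HCT116 colon cancer cells in the luminescence readout, no numeric limit stated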). The following applies: at 20 µM (top of the series).
Experiment [7] is described as follows: reduced SW480 viability measured with CellTiter-Glo, NPC library, primary (AID 1117343;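 active = compounds that lower viability of the colon cancer cells in the luminescence readout, with no numeric limit stated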). The following applies: CellTiter-Glo luminescence; at 20 µM (top of the series).
The nature of experiment [8]: NPC library primary testing for decreased DLD-1 cell viability via CellTiter-Glo (AID 1117346;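 active = compounds that lower survival of DLD-1 colon cancer cells in the luminescence readout, no cutoff given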). The following applies: DLD-1 viability, CellTiter-Glo luminescence; at 20 µM (top of the series).

Activity calls are given as the source filed them.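 The calls were made as follows, unless noted: active = compound that reduces growth-factor-driven endothelial tube area in a mixed cell culture, no cutoff stated; inactive = the rest.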

With `CCCCN=C(N)N=C(N)N`, the nuclear beta-catenin stimulation was 2.9% (inactive) in experiment [1] (at 10 µM) and 0.9% in experiment [1] (stimulation, at 2 µM). The insulin secretion stimulation in experiment [2] was -1.1% (inactive). Besides, the viability decrease in experiment [3] is -10.8% (inactive). In addition, the tube area decrease in experiment [4] is 3.5% (inactive). For the same compound, in experiment [5], the GLP1 secretion stimulation is 2.1% (inactive). Further, the inhibition of viability in experiment [6] is 3.4% (inactive). Besides, the viability decrease (inhibition) in experiment [7] was 54.5% (active); in experiment [8], -0.2% (inactive).
As to `CCC1(c2cnc[nH]2)Cc2ccccc2C1`, the nuclear beta-catenin stimulation was 1.2% (inactive) in experiment [1] (at 10 µM) and 1.5% in experiment [1] (stimulation, at 2 µM). Moreover, the insulin secretion stimulation in experiment [2] is 13.1% (inactive). Also, in experiment [3], the viability decrease was 38% (inactive). Also, the tube area decrease in experiment [4] was 22.4% (inactive). In addition, the GLP1 secretion stimulation in experiment [5] was -3.3% (inactive). For the same compound, the inhibition of viability in experiment [6] was -0.4% (inactive). In addition, the viability decrease (inhibition) in experiment [7] is 19.3% (inactive); in experiment [8], 38.2% (inactive).
With `CS(=O)(=O)c1ccc(-c2cn3ccccc3n2)cc1`, the nuclear beta-catenin stimulation is -2% (inactive) in experiment [1] (at 10 µM) and -0.4% in experiment [1] (stimulation, at 2 µM). Besides, the insulin secretion stimulation in experiment [2] is 0.9% (inactive). Also, the viability decrease in experiment [3] is 18.1% (inactive). Besides, the tube area decrease in experiment [4] is -6.3% (inactive). Moreover, the GLP1 secretion stimulation in experiment [5] was -2.6% (inactive). Also, in experiment [6], the inhibition of viability was 14.5% (inactive). Further, the viability decrease (inhibition) in experiment [7] is 22.6% (inactive); in experiment [8], 13.5% (inactive).
In the case of `C[C@H](CN1CCCC1)C(=O)c1ccc(C(F)(F)F)cc1`, the nuclear beta-catenin stimulation is 5.1% (inactive) in experiment [1] (at 10 µM) and -1.9% in experiment [1] (stimulation, at 2 µM). Also, the insulin secretion stimulation in experiment [2] is 8.3% (inactive). The viability decrease in experiment [3] is -5.5% (inactive). Further, in experiment [4], the tube area decrease is -4% (inactive). Further, in experiment [5], the GLP1 secretion stimulation was -0.4% (inactive). The inhibition of viability in experiment [6] was 7.8% (inactive). Further, the viability decrease (inhibition) is 73.8% (active) in experiment [7] and 68.1% (active) in experiment [8].
As for `Cc1cc2nc3c(=O)[nH]c(=O)nc-3n(C[C@H](O)[C@H](O)[C@H](O)COP(=O)(O)OP(=O)(O)OC[C@H]3O[C@@H](n4cnc5c(N)ncnc54)[C@H](O)[C@H]3O)c2cc1C`, the nuclear beta-catenin stimulation in experiment [1] (at 10 µM) is -2.2% (inactive); in experiment [1] (stimulation, at 2 µM) it was 0.2%. Further, in experiment [2], the insulin secretion stimulation is 5.5% (inactive). Moreover, in experiment [3], the viability decrease was -3.6% (inactive). The tube area decrease in experiment [4] is -2.4% (inactive). For the same compound, in experiment [5], the GLP1 secretion stimulation was -3.7% (inactive). Besides, the inhibition of viability in experiment [6] was -18.9% (inactive). Besides, the viability decrease (inhibition) was 16.1% (inactive) in experiment [7] and -48.9% (inactive) in experiment [8].
Regarding `CC(C)CCC[C@@H](C)[C@H]1CC[C@H]2[C@@H]3CC=C4C[C@@H](O)CC[C@]4(C)[C@@H]3CC[C@]12C`, the nuclear beta-catenin stimulation in experiment [1] (at 10 µM) is -0.4% (inactive); in experiment [1] (stimulation, at 2 µM), -1%. Besides, the insulin secretion stimulation in experiment [2] was 1% (inactive). The viability decrease in experiment [3] was 26.9% (inactive). In addition, in experiment [4], the tube area decrease was 37.5% (inactive). Also, the GLP1 secretion stimulation in experiment [5] is -2.1% (inactive). In addition, in experiment [6], the inhibition of viability was 43.2% (inactive). Besides, the viability decrease (inhibition) in experiment [7] is 52.2% (active); in experiment [8], 41.9% (inactive).
For the compound `O=c1[nH]c(=O)n([C@H]2O[C@H](CO)[C@@H](O)[C@@H]2O)cc1/C=C\Br`, the nuclear beta-catenin stimulation in experiment [1] (at 10 µM) was 0.8% (inactive); in experiment [1] (stimulation, at 2 µM) it was -0.6%. Besides, the insulin secretion stimulation in experiment [2] was 3.5% (inactive). Also, the viability decrease in experiment [3] was -12.2% (inactive). In addition, the tube area decrease in experiment [4] was -20.7% (inactive). Also, the GLP1 secretion stimulation in experiment [5] is 1.5% (inactive). Besides, the inhibition of viability in experiment [6] is -27.5% (inactive). For the same compound, the viability decrease (inhibition) is -23.9% (inactive) in experiment [7] and 2.6% (inactive) in experiment [8].
For `[O-][n+]1ccccc1SSc1cccc[n+]1[O-]`, the nuclear beta-catenin stimulation in experiment [1] (at 10 µM) was 78.1% (active); in experiment [1] (stimulation, at 2 µM), 34%. For the same compound, in experiment [2], the insulin secretion stimulation was -0.2% (inactive). For the same compound, in experiment [3], the viability decrease was 51% (active). Besides, the tube area decrease in experiment [4] is 103% (active). For the same compound, the GLP1 secretion stimulation in experiment [5] is 15.1% (inactive). Besides, in experiment [6], the inhibition of viability is 51.9% (active). Moreover, the viability decrease (inhibition) is -68.5% (inactive) in experiment [7] and 1.15% (inactive) in experiment [8].
In the case of `Cc1c(C)c2c(c(C)c1OC(=O)CCC(=O)O)CC[C@@](C)(CCC[C@H](C)CCC[C@H](C)CCCC(C)C)O2`, the nuclear beta-catenin stimulation in experiment [1] (at 10 µM) is -0.9% (inactive); in experiment [1] (stimulation, at 2 µM) it was -0.6%. In addition, the insulin secretion stimulation in experiment [2] was 2.6% (inactive). The viability decrease in experiment [3] is 36.4% (inactive). Also, the tube area decrease in experiment [4] is 61.9% (active). Moreover, the GLP1 secretion stimulation in experiment [5] is -3.2% (inactive). In experiment [6], the inhibition of viability was 54.9% (active). For the same compound, the viability decrease (inhibition) is 75% (active) in experiment [7] and 66% (active) in experiment [8].
Take `CCOc1c(N2CCOCC2)cnn(C)c1=O`: the nuclear beta-catenin stimulation in experiment [1] (at 10 µM) was -0.3% (inactive); in experiment [1] (stimulation, at 2 µM), 4.4%. The insulin secretion stimulation in experiment [2] was 1.5% (inactive). Also, in experiment [3], the viability decrease was -36.6% (inactive). The tube area decrease in experiment [4] is 4.1% (inactive). For the same compound, the GLP1 secretion stimulation in experiment [5] was 0.1% (inactive). In addition, the inhibition of viability in experiment [6] was 11.2% (inactive). Also, the results for the viability decrease (inhibition) in experiment [7] and in experiment [8] were 7.7% (inactive) and -14.1% (inactive), respectively.
`N#CSCC(=O)O`: the nuclear beta-catenin stimulation in experiment [1] (at 10 µM) is 0.3% (inactive); in experiment [1] (stimulation, at 2 µM) it was 1%. Besides, the insulin secretion stimulation in experiment [2] is 0.5% (inactive). Moreover, the viability decrease in experiment [3] is -47.6% (inactive). In addition, the tube area decrease in experiment [4] is 2.4% (inactive). In experiment [5], the GLP1 secretion stimulation is -0.1% (inactive). In addition, the inhibition of viability in experiment [6] was -4.8% (inactive). Moreover, the viability decrease (inhibition) in experiment [7] was -6.2% (inactive); in experiment [8], -5.4% (inactive).
As to `CCN1CCCC1CN` (stereo unspecified), the nuclear beta-catenin stimulation in experiment [1] (at 10 µM) is 1.1% (inactive); in experiment [1] (stimulation, at 2 µM) it was 1.8%. For the same compound, the insulin secretion stimulation in experiment [2] was 4.8% (inactive). Further, in experiment [3], the viability decrease was 39.7% (inactive). The tube area decrease in experiment [4] is -0.3% (inactive). In experiment [5], the GLP1 secretion stimulation was 3.1% (inactive). Also, in experiment [6], the inhibition of viability is 32.2% (inactive). In addition, the viability decrease (inhibition) was 43.3% (inactive) in experiment [7] and 12.4% (inactive) in experiment [8].
Regarding `Cc1cccc(C)c1OCC(=O)N[C@@H](Cc1ccccc1)[C@@H](O)C[C@H](Cc1ccccc1)NC(=O)[C@H](C(C)C)N1CCCNC1=O`, the nuclear beta-catenin stimulation was 2% (inactive) in experiment [1] (at 10 µM) and -0.1% in experiment [1] (stimulation, at 2 µM). The insulin secretion stimulation in experiment [2] was 2.4% (inactive). Also, in experiment [3], the viability decrease is 67.4% (active). Further, the tube area decrease in experiment [4] was 2% (inactive). Besides, in experiment [5], the GLP1 secretion stimulation is 1.5% (inactive). In experiment [6], the inhibition of viability was 43.5% (inactive). Besides, the figures for the viability decrease (inhibition) in experiment [7] and in experiment [8] were 80.2% (active) and 73.5% (active), respectively.
Consider `O=S(=O)(O)c1ccc2nc(-c3ccccc3)[nH]c2c1`, for which the nuclear beta-catenin stimulation in experiment [1] (at 10 µM) was 0.1% (inactive); in experiment [1] (stimulation, at 2 µM), 0.5%. In addition, in experiment [2], the insulin secretion stimulation was -0.6% (inactive). For the same compound, the viability decrease in experiment [3] was 5.35% (inactive). For the same compound, in experiment [4], the tube area decrease is -26.3% (inactive). Moreover, the GLP1 secretion stimulation in experiment [5] is 1.9% (inactive). Besides, the inhibition of viability in experiment [6] is 6.9% (inactive). In addition, the viability decrease (inhibition) in experiment [7] was 10.6% (inactive); in experiment [8], -0.25% (inactive).

(Values after PubChem BioAssay.)
